# High-throughput results from PubChem BioAssay.
# Sampled rows, rich in hits. Any-hit rate of the full collection: about 2.8%.
# TWEAK-Fn14 inh: TWEAK-Fn14 signaling inhibition; 360,000 compounds, 2% hits; inhibition, % at 10 µM; TWEAK-stimulated Fn14 reporter cells, luciferase luminescence, 8 h; in the data active means inhibition above about 50%
# TROY NFkB inh: TROY signaling inhibition; Q293 LMP1-TROYcd NF-kB luciferase reporter, 4 h; inhibition, % at 10 µM; 360,000 compounds, 0.98% hits;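 active means compounds whose plate-normalised and pattern-corrected inhibition of the luciferase reporter signal at the single screening dose is 50% or more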
# EWS-Fli block: EWS/Fli transcriptional activity inhibition. A673 NR0B1-luciferase reporter, viability-normalised. 350,000 compounds, 0.67% hits. inhibition, % at 12.6 µM. AID 651661;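 active means mean inhibition of at least 50% after viability correction, with every replicate also passing that limit; inconclusive means mean reaches 50% but only one of two replicates passes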;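 further: firefly luciferase signal divided by Alamar Blue viability fluorescence both relative to DMSO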
# LGR2 inh: blocks bursicon-induced cAMP signaling via Drosophila LGR2; HEK293 LGR2, CRE-luciferase, bursicon-stimulated, 4 h; inhibition, % at 9.99 µM; 380,000 compounds, 0.35% hits;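 active means drop in luminescence signal, shown as inhibition above about 50% in the replicate tests, limit read from the data, passing the limit was not always enough; inconclusive means probably only some replicates passing the limit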;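 further: agonist challenge used bursicon conditioned medium at about half maximal strength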
# PAX8 inh HTS: lowers PAX8-driven luciferase in RMG-I cells | RMG-I TPO-luciferase reporter, SteadyGlo, 24 h | inhibition, % at 12.6 µM | 360,000 compounds, 1.2% hits;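 active means mean replicate inhibition at least 60% with every replicate also reaching 60%; inconclusive means only one of the two criteria is met; inactive means mean below 60% and not all replicates reaching 60%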;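 further: luciferase light reporting Pax8 driven TPO promoter activity; plate controls were median of neutral control wells for no effect and mitoxantrone controls for full effect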
# * marks the source's active call; other numbers are inactive results; ? = inconclusive; . = no result given.
SMILES,TWEAK-Fn14 inh,TROY NFkB inh,EWS-Fli block,LGR2 inh,PAX8 inh HTS
COc1ccc(Cc2c(-c3ccc(OC)c(OC)c3)nc3c(C)cc(Br)cn23)c(C)c1,48,8,8,1,66*
CN=c1scc(C)n1/N=C/c1ccc(O)c(O)c1O,21,-48,.,.,.
O=S(=O)(Cc1ccccc1)N1CCCCN2[C@H](CO)[C@H](c3ccc(-c4ccc(F)cc4)cc3)[C@H]2C1,.,.,12,10,16
Cc1sc(NC(=O)/C=C/c2ccc3c(c2)OCO3)nc1-c1ccccc1,88*,27,.,4,0
CC(C)CC#Cc1ccc2c(c1)O[C@H](CN(C)C(=O)C1CCCCC1)[C@H](C)CN([C@@H](C)CO)S2(=O)=O,.,.,6,22,.
COCc1nnc(NC(=O)CCS(=O)(=O)c2ccccc2)s1,31,-8,-9,14,66*
Cc1ccc(S(=O)(=O)Nc2cccc3c2O[C@H](CN(C)Cc2ccncc2)[C@@H](C)CN([C@H](C)CO)C3=O)cc1,.,.,1,16,-7
Cc1ccc(-c2cnc3c(c2)C(=O)N([C@H](C)CO)C[C@@H](C)[C@@H](CN(C)CC2CCCC2)O3)cc1,.,.,30,-15,-3
Cc1cccc(S(=O)(=O)c2c(N)n(/N=C/c3ccccc3)c3nc4ccccc4nc23)c1,16,-12,.,.,.
CCc1ccc(OCC(=O)NC(=S)Nc2ccc(C(=O)O)cc2)cc1,-8,-20,7,14,0
COc1ccc(-c2ccc3c(c2)[C@H]2[C@H](CCN2S(=O)(=O)c2ccc(OC)cc2)[C@H](CO)N3C)cc1,.,.,32,10,95*
O=C(N[C@H]1CC[C@@H](CCNC(=O)C2CC2)O[C@H]1CO)c1ccccn1,.,.,-6,3,.
C[C@H](CO)N1C[C@H](C)[C@@H](CN(C)Cc2ccc(C(F)(F)F)cc2)Oc2ccc(NS(=O)(=O)c3ccc(Cl)cc3)cc2CC1=O,.,.,40,8,102*
O=C(Nc1nc2ccccc2[nH]1)c1ccc([N+](=O)[O-])cc1,35,-35,-49,-66,-151
CCCCOC(=O)c1ccc(NC(=O)Nc2ccc(OC)c(OC)c2)cc1,15,1,.,.,.
C[C@@H]1CCCCO[C@H](CN(C)C(=O)Nc2ccc(C(F)(F)F)cc2)[C@H](C)CN([C@@H](C)CO)C(=O)c2cc(NC(=O)Nc3ccccc3)ccc2O1,.,.,-10,-5,3
CCc1nnc(NC(=O)CCS(=O)(=O)c2ccc(C)cc2)s1,-15,-6,-36,-6,64*
COc1ccc(-c2cncnc2-c2ccc(OC)cc2O)cc1,69*,41,-7,10,-20
CN(C)CCCn1c(SCC(=O)N2c3ccccc3Sc3ccccc32)nc2ccccc2c1=O,-15,-7,54*,-10,5
CC(C)c1nc(Cl)c(C#N)c2c1CCCC2,52*,1,-14,-9,-13
COc1ccc(S(=O)(=O)Nc2cccc3c2O[C@H](CN(C)C(=O)Nc2ccc(F)cc2)[C@@H](C)CN([C@@H](C)CO)C3=O)cc1,.,.,-1,16,.
Cc1onc(-c2c(F)cccc2Cl)c1C(=O)Nc1cc(S(=O)(=O)N2CCCCC2)ccc1O,64*,64*,15,11,22
Cc1ccc(S(=O)(=O)Nc2nc3ccccc3nc2Nc2cccc(S(=O)(=O)N3CCCC3)c2)cc1,69*,54*,1,3,-4
O=C(NN=Cc1c(O)ccc2ccccc12)c1ccncc1,-19,4,23,.,95*
COc1cccc(C#Cc2cnc3c(c2)C(=O)N([C@H](C)CO)C[C@@H](C)[C@@H](CN(C)C(=O)C2CCOCC2)O3)c1,.,.,-4,0,-35
SMILES,TWEAK-Fn14 inh,TROY NFkB inh,EWS-Fli block,LGR2 inh,PAX8 inh HTS
CCOC(=O)CSc1nc2sc3c(c2c(=O)n1-c1ccccc1)CCN(C(C)C)C3,84*,11,13,10,11
Cc1ccc(S(=O)(=O)N(C)C[C@@H]2OCCCC[C@H](C)Oc3ccc(NS(=O)(=O)c4ccc(F)cc4)cc3C(=O)N([C@@H](C)CO)C[C@@H]2C)cc1,.,.,-2,32,58
C[C@H](CO)N1C[C@H](C)[C@@H](CN(C)C(=O)C2CCC2)Oc2cc(-c3ccncc3)ccc2S1(=O)=O,.,.,-3,-14,.
CCCCn1c(NC(=O)c2ccc(Br)o2)c(S(=O)(=O)c2ccccc2)c2nc3ccccc3nc21,74*,71*,.,.,.
O=C(OCCN1C(=O)c2cccc3c(N4CCOCC4)ccc(c23)C1=O)c1ccc(Cl)cc1,66*,42,.,-10,61*
CO[C@H]1CN(C)C(=O)c2ccc(NS(=O)(=O)c3cccc(C)c3)cc2OC[C@H](C)NC[C@H]1C,.,.,5,12,.
Cc1csc(SCC(=O)c2c(N)n(CC(C)C)c(=O)n(C)c2=O)n1,52*,21,.,-5,.
O=C(O)C[C@H]1C[C@@H]2c3cc(NC(=O)Nc4ccc(F)cc4)ccc3O[C@@H]2[C@@H](CO)O1,.,.,-4,-4,.
C/C=C/c1ccc2c(c1)O[C@@H](CN(C)CC1CCOCC1)[C@H](C)CN([C@H](C)CO)S2(=O)=O,.,.,-14,-24,-2
CN(N=Nc1nc[nH]c1C(N)=O)C1CCCCC1,5,-1,-11,-7,100*
COCC(=O)Nc1ccc2c(c1)OC[C@@H](C)N(Cc1cncnc1)C[C@H](C)[C@@H](OC)CN(C)C2=O,.,.,7,7,.
Cc1ccccc1-c1cn(-c2ccccc2)c(=S)[nH]1,-23,-8,3,13,-5
COc1ccc2c3c([nH]c2c1)[C@@H](CO)N(C(=O)CN(C)C)CC31CN(CC2CCOCC2)C1,.,.,-11,1,.
CCOC(=O)c1cccc(NC(=O)Nc2ccc(OCC)cc2)c1,4,-30,84*,1,-55
COc1ccc(-n2c(C)cc(C3=NNC(=NC4CC4)SC3)c2C)cc1,-4,-8,10,-10,-52
Cc1cc(C)c(S(=O)(=O)/N=C2\C=C(NS(=O)(=O)c3ccccc3)C(=O)c3ccccc32)c(C)c1,-1,18,.,-5,24
O=C(O)/C=C/c1ccc2ccccc2n1,-9,-19,.,.,.
CCN1[C@H](C(=O)NC2Cc3ccccc3C2)[C@@H](CO)[C@@H]2Cn3c(cccc3=O)[C@@H]21,.,.,-42,-9,.
CCCNC(=O)N1C[C@H]2[C@@H](c3ccccc31)[C@@H](CO)N2C(=O)Cc1ccccn1,.,.,-1,-10,-6
N#C[C@H]1[C@H](c2ccc(C#Cc3ccccc3F)cc2)[C@@H](CO)N1C(=O)C1CCCC1,.,.,-10,-1,.
